Assay type in all cases: functional
Test [1] has as its target Solute carrier family 2, facilitated glucose transporter member 1 (Homo sapiens) (UniProt P11166). The experiment in a line: ST_JUDE_LEISH: Cytotoxicity at 2uM final concentration against transgenic Leishmania Mexicana promastigotes LmGLUT1 that are glucose transport deficient and complemented with the human glucose transporter GLUT1. Activity is measured by DNA content using SYBR green in vitro.

The target in test [2] is Hexose transporter 1 (Plasmodium falciparum) (UniProt O97467). The experiment in a line: ST_JUDE_LEISH: Cytotoxicity at 2uM final concentration against transgenic Leishmania Mexicana promastigotes LmPfHT that are glucose transport deficient and complemented with the Plasmodium falciparum hexose transporter. Activity is measured by DNA content using SYBR green in vitro.
The target in test [3] is Glucose transporter (Leishmania mexicana) (UniProt O61059). The experiment in a line: ST_JUDE_LEISH: Cytotoxicity at 2uM final concentration against transgenic Leishmania Mexicana promastigotes LmGT2 that are glucose transport deficient and complemented with the L. Mexicana glucose transporter 2. Activity is measured by DNA content using SYBR green in vitro.

These results are taken from ChEMBL document CHEMBL3433997, “St. Jude Leishmania screening dataset” (2016).

Each structure is given as a SMILES string.

Sequence of Solute carrier family 2, facilitated glucose transporter member 1 (Homo sapiens) (P11166 whole entry): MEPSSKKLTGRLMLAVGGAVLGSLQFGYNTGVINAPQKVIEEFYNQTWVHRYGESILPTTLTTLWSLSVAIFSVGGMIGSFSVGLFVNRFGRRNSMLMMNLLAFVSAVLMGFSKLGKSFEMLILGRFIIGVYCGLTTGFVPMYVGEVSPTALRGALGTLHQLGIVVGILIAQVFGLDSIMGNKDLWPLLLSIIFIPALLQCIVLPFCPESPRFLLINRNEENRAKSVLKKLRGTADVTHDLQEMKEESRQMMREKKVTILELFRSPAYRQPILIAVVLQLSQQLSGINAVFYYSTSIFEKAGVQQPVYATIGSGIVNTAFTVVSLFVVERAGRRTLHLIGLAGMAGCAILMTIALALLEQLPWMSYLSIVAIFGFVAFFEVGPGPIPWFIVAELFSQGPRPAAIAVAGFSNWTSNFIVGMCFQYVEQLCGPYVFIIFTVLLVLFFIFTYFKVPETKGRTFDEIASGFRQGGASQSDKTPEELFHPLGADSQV

One may read the inhibition as the change of the read-out against control, counted positive when it falls. For the molecule `CCCC(C)C(=O)N1CCOC(COCc2cccc(C(F)(F)F)c2)(c2ccc(Cl)cc2)C1` (stereo not given), the results for the inhibition in test [1], in test [2] and in test [3] were -0.83%, 0.15% and -1.52%, respectively.
Taken in the same sequence, the figures for `O=C(Nc1ccc(Oc2ccc(OC(F)(F)F)cc2)cc1)c1ccco1` were 2.92%, 1.49% and -0.53%.
Consider `CC(C)NCc1ccc(-c2ccc(NC(=O)c3ccc(Cl)cc3)cc2)cc1`, for which the figures for the inhibition in test [1], in test [2] and in test [3] were 19.7%, 16.2% and 16.1%, respectively.
Taken in the same sequence, the figures for `COc1ccc(CCn2c(C3CCCCC3)nc3oc4ccccc4c(=O)c3c2=O)cc1` were 3%, 5.28% and -0.12%.
In the case of `OC(Cn1ccnc1)(c1ccc(Cl)cc1Cl)C1CCCCC1` (stereo not given), the inhibition was 7.78% in test [1], 1.5% in test [2] and -0.69% in test [3].
Taken in the same sequence, the figures for `Cc1cc(NCCC(=O)NCCOc2ccccc2)nc(NCc2ccccc2C)n1` were 3.15%, 0.58% and 0.45%.
For `O=C(Cc1ccc(Cl)cc1)NC1CCN(c2ccnc3cc(Cl)ccc23)C1` (stereo not given), the inhibition was -0.91% in test [1], 0.24% in test [2] and 0.26% in test [3].
On the same counts, the results for `CCc1ccc(NC(=O)c2ccc(CN3CCCN(Cc4cccc(C)c4)CC3)cc2)cc1` are 7.45%, 9.33% and 5.79%.
For the molecule `Cc1nc(Nc2ccc(C)c(Cl)c2)c2c(C)noc2n1`, the inhibition came to 5.28% in test [1], 4.91% in test [2] and 4.71% in test [3].
On the same counts, the results for `O=C(/C=C/c1ccc(Cl)c(Cl)c1)NCCCCCN1CCCC(CNC(=O)/C=C/c2ccccc2)C1` (stereo not given) are -0.59%, -0.44% and -0.59%.
Taken in the same sequence, the figures for `Cc1cccc2nc(-c3cccc(-c4ccc(NC(=O)c5cccc(C(N)=O)c5)cc4)c3)[nH]c12` were 1.01%, 1.42% and 1.38%.
Taken in the same sequence, the figures for `CC(C)NCc1ccc(-c2ccc(-c3nc4cc(F)ccc4[nH]3)cc2)cc1` were 7.9%, 8.81% and 6.75%.
As to `O=C(N[C@H]1CCN(CCc2ccc(O[C@H]3CCNC3)c(Br)c2)C1)c1ccc(Cl)c(Cl)c1`, the values for the inhibition in test [1], in test [2] and in test [3] were 0.91%, 3% and 1.43%, respectively.
Consider `COc1ccc(-c2cc(-c3nc4cc(C(=O)N5CCOCC5)ccc4[nH]3)c(=O)n(C)c2)cc1OC`, for which the inhibition in test [1] was found to be 2.76%; in test [2], 0.74%; in test [3], 0.91%.
For `CC(C)Oc1cccc(-c2ccc(C(=O)NCC3CCCN(Cc4cccc(C(F)(F)F)c4)C3)s2)c1` (stereo not given), the inhibition is -1.06% in test [1], -1.35% in test [2] and -3% in test [3].
For `O=C(Nc1ccc(OC(F)(F)F)cc1)Nc1ccc([N+](=O)[O-])cc1`, the inhibition came out at 1.82% in test [1], 2.15% in test [2] and 1.9% in test [3].
Taken in the same sequence, the figures for `COc1ccccc1NS(=O)(=O)c1cc(C(=O)Nc2ccc(N3CCOCC3)c(S(=O)(=O)Nc3ccccc3Cl)c2)ccc1Cl` were 3.2%, 2.83% and 0.88%.
On the same counts, the results for `COc1ccc2[nH]ccc(=NN=Cc3ccc(F)cc3)c2c1` are 2.33%, -0.63% and -0.34%.
On the same counts, the results for `Cn1nc(-c2ccc(NC(=O)Nc3cc(C(F)(F)F)ccc3F)c(F)c2)c2cnc(NCCCn3ccnc3)nc21` are -0.19%, -1.5% and 0.5%.
As for `Cc1ccc(Cc2c(N)nc3nc(N)nc(N)c3c2C)cc1`, the inhibition in test [1] was determined as 4.96%; in test [2], 8.67%; in test [3], 6.55%.
For `COC(=O)c1cccc(CNCc2cccc(-c3cccc(-c4nc5cc(C(F)(F)F)ccc5[nH]4)c3)c2)c1`, the values for the inhibition in test [1], in test [2] and in test [3] were -1.41%, -2.35% and -2.5%, respectively.
On the same counts, the results for `CC(C)[C@H](NC(=O)NC1CCC(CCN2C3CCC2CC(OC(=O)C(CO)c2ccccc2)C3)CC1)C(O)(c1ccccc1)c1ccccc1` (stereo not given in full) are 3.62%, 3.92% and 1.15%.
For `CCCCCCCC1CC(CC(=O)Nc2ccnc3ccc(OC)cc23)CN1C(=O)OC(C)(C)C` (stereo not given), the values for the inhibition in test [1], in test [2] and in test [3] were 9.12%, 11.2% and 3.12%, respectively.
Regarding `c1ccc2[nH]c(CN(Cc3nc4ccccc4[nH]3)Cc3nc4ccccc4[nH]3)nc2c1`, the inhibition in test [1] was -2.76%; in test [2], 1.73%; in test [3], -0.29%.
On the same counts, the results for `CCn1ncc(Cl)c1CN(C)S(=O)(=O)c1ccc2ccccc2c1` are 5.72%, 6.41% and 6.31%.
